CYP2C19 activ – human CYP2C19 activators, primary screen, biochemical, luminescence | recombinant CYP2C19, luciferin-H EGE luminescence; stronger effect = higher value; 0 = fully inhibited enzyme, 1 = untreated enzyme | 96,000 tested, under 10 active | Cytochrome P450 2C19 (Homo sapiens), P33261 | activation factor at 5 µM | AID 1025, 2008;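 active = activation factor of at least 2 at 5 µM in the primary screen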
CYP2C9 inhib – blockers of cytochrome P450 2C9 activity – biochemical, luminescence, ADME assay, primary screen. CYP2C9 Supersomes, luciferin-H conversion. inhibition, % at 5 µM. actives 20% (n = 96,000). AID 777, 2007;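 active = blocking of liver enzyme CYP2C9 beyond about 50% at 5 µM, limit read from the data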
Cav32 inh – Cav3.2 calcium influx blockers – cell-based, Fluo-4 calcium fluorescence, FDSS, MLSMR library, primary screen; Voltage-dependent T-type calcium channel subunit alpha-1H (Homo sapiens), O95180; Cav3.2-expressing cells; stronger effect = lower value; B-score at 10 µM; actives 4% (n = 100,000);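 active = single-dose well whose peak fluorescence ratio is a statistical outlier from its plate by either plate-standardised score or position-corrected B-score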
CYP2C9 act – human CYP2C9 activators, primary screen, biochemical, luminescence; Cytochrome P450 2C9 (Homo sapiens), P11712; recombinant CYP2C9, luciferin-H conversion; stronger effect = higher value; factor 1 = untreated enzyme, 0 = blocked; activation factor at 5 µM; actives 1.4% (n = 96,000); AID 1024, 2008;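 active = activation factor of 2 or more for CYP2C9 at a 5 µM dose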
CYP2C19 inh – blockers of cytochrome P450 2C19 activity – biochemical, luminescence, ADME assay, primary screen. CYP2C19 Supersomes, luciferin-H EGE luminescence, 30 min. AID 778, 2007. actives 21% (n = 96,000). inhibition, % at 5 µM. P33261;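 active = CYP2C19 inhibition above a set limit at 5 µM in the primary screen, cut at about 50% in these data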
Hits are given with their value; - = inactive; . = no result shown; ! = repeats disagree. Shown are actives, neighbours in structure and some others; about 27% of the full set was active somewhere.

SMILES	CYP2C19 activ	CYP2C9 inhib	Cav32 inh	CYP2C9 act	CYP2C19 inh
CC1=C(C(=O)OCC(Br)(Br)Br)C(c2ccc(Br)cc2)NC(=O)N1CCCC(=O)O (stereo unspecified)	.	.	-	.	.
O=C(CSc1nc2c(c(=O)n1-c1ccc(F)cc1)SCC2)Nc1ccc2c(c1)OCO2	.	.	-	.	.
COc1ccccc1N1CCN(S(=O)(=O)c2ccccc2F)CC1	-	64	-	-	64
Cc1onc(-c2ccccc2)c1C(=O)NCC1COc2ccccc2O1 (stereo unspecified)	-	-	-	-	79.1
Cc1[nH]c2ccccc2c1CCNC(=O)c1ccc2c(c1[N+](=O)[O-])C(=O)c1ccccc1C2=O	-	-	.	-	68
CCCCOC(=O)Nc1cccc(Cl)c1C	-	-	-	-	55.9
O=C(Nc1ccc2c(c1)oc1ccccc12)c1ccncc1	-	97.2	-	-	81.6
Cc1ccc2c(c1)N(CC(=O)N1CCc3ccccc3C1)C(=O)CO2	-	-	-	-	84.5
COc1ccc(CNc2ccccc2)cc1Br	.	.	-	.	.
O=C(O)CCCNc1cc(N2CCC3(CC2)OCCO3)c2noc3c2c1C(=O)c1ccccc1-3	-	61	.	-	-
CCOC(=O)c1sc2nc[nH]c(=O)c2c1C	-	-	-	-	-
O=C(CCn1cccc1)NCc1ccc(Cl)cc1	-	-	-	-	64
COc1ccccc1NC(=O)C(CC(C)C)NC(=O)C1CCCCC1 (stereo unspecified)	-	-	-	-	50.8
COc1ccccc1N(CC(=O)Nc1ccc(F)c(F)c1)S(C)(=O)=O	-	66	-	-	88
COc1ccc(S(=O)(=O)N2CC(O)CC2C(=O)OCC(=O)Nc2ccc(Cl)cn2)cc1 (stereo unspecified)	-	-	-	-	74
O=C(CCCN1CCC(c2ccccc2)C1)c1ccc2c(c1)OCCO2 (stereo unspecified)	-	-	-	-	72.2
CC1(c2nnc(Cc3ccccc3)o2)CC(c2cccc(Cl)c2)=NO1 (stereo unspecified)	.	.	-	.	.
COc1ccc(-c2noc(CCCOc3ccccc3)n2)cc1OC	-	78.8	-	-	90.4
COc1ccccc1Oc1nnnn1-c1ccc(C(N)=O)cc1	-	-	-	-	-
O=c1[nH]c(-c2ccccc2O)nc2c1CCCC2	-	-	-	-	-
O=C(CN(C(=O)c1ccc(Cl)cc1Cl)N1C(=O)C2C3C=CC(C3)C2C1=O)c1ccc(F)cc1 (stereo unspecified)	.	.	-	.	.
Cc1cc(O)c(NC(=S)NC(=O)c2ccc(-c3ccc(Cl)cc3)o2)cc1C	-	-	-	-	-
O=C(Cn1c(NCCO)nc2ccccc21)NCCc1ccc(F)cc1	-	-	-	-	-
Cc1ccc(N2C(=O)c3oc4ccccc4c(=O)c3C2c2cccc(O)c2)nc1 (stereo unspecified)	.	.	-	.	.
COC(=O)C1=C(C)NC2=C(C(=O)CCC2)C1c1cn(Cc2ccc(Cl)cc2Cl)nc1-c1ccccc1 (stereo unspecified)	-	73	-7.3	-	53
SMILES	CYP2C19 activ	CYP2C9 inhib	Cav32 inh	CYP2C9 act	CYP2C19 inh
CN(Cc1ccc(-n2cccn2)cc1)C(=O)c1cnn2c1NC(c1ccco1)CC2C(F)(F)F (stereo unspecified)	-	78	-7.6	-	-
C=CCNC(=O)c1ccccc1NC(=O)c1ccccc1C	.	.	-	.	.
Cc1cccc2cc(COC(=O)C3CCCO3)c(=O)[nH]c12 (stereo unspecified)	-	-	-	-	-
COc1cccc(C(=O)N2CCCc3ccccc32)c1	-	-	-	-	86.8
CCn1c2ccccc2c2cc(NC(=O)CSc3nnc(-c4cccc(C)c4)o3)ccc21	-	64	-	-	63
Cc1cccc(Cc2cnc(NC(=O)c3ccc(C)o3)s2)c1	-	-	-6.03	-	-
O=C(COc1ccc(S(=O)(=O)N2CCCCC2)cc1)NC1CCCCC1	-	72	-	-	-
O=C(Cc1cccs1)Nc1ccc(C(=O)O)cc1	-	-	-	-	-
CCCC(C)NC(=O)c1ccc2[nH]c3c(c2c1)CC(C)CC3 (stereo unspecified)	-	51	-5	-	-
O=C(NC1CCCCC1)C(c1ccccc1)N1CCCC1 (stereo unspecified)	-	-	-	-	71
Cn1c(=O)cc(OCCCC(=O)N2CCN(c3ccccc3)CC2)c2ccccc21	-	61	.	-	80
